# Measured values as given in PMC5700166.
# Where a chain is given by its changes, count along the chain named.
# Columns and labels:
# Assay in all cases: protein-binding microarray (PBM); PBM: ~300 nM protein, 6 mM HEPES pH 7.8, 80 mM KCl, 0.5 mM EDTA, 0.5 mM EGTA, 6% glycerol, 35 ng/ul poly-dIdC, 1% milk, 1 h, room temperature; Ap Aiptasia and Nv Nematostella (sea anemones) / Co Capsaspora / Aq Amphimedon (sponge) / Dm Drosophila / Hu human; RHD is the Rel homology domain; high values mean tight binding
# Conditions in all cases: dsDNA, one strand shown
# [1] = target: T1, GST-Ap-NF-kB RHD (Exaiptasia pallida (Aiptasia), UniProt A0A913YAJ5 2-422)
# T1 sequence: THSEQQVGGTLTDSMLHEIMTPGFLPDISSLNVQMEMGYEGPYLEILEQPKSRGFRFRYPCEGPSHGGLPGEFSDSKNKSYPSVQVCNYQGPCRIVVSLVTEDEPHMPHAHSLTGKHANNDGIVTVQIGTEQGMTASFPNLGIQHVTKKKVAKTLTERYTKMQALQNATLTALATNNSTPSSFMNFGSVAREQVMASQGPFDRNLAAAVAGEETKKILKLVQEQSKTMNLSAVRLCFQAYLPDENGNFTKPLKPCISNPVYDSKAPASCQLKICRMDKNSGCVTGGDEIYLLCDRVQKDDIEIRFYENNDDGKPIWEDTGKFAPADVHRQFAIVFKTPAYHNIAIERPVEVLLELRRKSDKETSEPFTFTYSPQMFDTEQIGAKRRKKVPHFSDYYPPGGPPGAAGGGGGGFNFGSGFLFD
# [2] = target: T2, GST-Nv-NF-kB (Cys allele) (Nematostella vectensis, UniProt E5G601 2-411)
# T2 sequence: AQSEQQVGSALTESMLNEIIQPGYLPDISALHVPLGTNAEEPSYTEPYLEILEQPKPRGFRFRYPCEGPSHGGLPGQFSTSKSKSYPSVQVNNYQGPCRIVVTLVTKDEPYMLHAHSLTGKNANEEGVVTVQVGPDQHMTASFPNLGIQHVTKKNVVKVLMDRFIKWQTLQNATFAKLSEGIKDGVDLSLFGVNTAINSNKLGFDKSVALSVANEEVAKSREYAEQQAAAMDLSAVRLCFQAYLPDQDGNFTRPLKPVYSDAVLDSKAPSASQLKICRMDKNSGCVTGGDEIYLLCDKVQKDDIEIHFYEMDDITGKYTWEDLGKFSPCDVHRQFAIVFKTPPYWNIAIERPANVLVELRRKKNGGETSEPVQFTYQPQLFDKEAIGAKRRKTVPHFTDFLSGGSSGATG
# [3] = target: T3, GST-Nv-NF-kB (Ser allele) (Nematostella vectensis, UniProt A7UNT2 2-411)
# T3 sequence: T2 sequence with Q21R, C66S, S207N, E215Q, V217A, E225K, A268E, D399E
# [4] = target: T4, GST-Co-NF-kB (Capsaspora owczarzaki, UniProt F1ARL5 200-546)
# T4 sequence: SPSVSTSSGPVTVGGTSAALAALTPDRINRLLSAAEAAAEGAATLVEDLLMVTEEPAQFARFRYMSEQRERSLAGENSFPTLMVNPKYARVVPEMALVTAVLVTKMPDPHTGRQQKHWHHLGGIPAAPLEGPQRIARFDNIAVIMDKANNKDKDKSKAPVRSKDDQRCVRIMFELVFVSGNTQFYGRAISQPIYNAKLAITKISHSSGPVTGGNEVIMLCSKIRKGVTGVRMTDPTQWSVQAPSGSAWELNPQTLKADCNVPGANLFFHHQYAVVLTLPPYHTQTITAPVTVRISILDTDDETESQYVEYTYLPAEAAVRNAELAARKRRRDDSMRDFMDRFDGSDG
# [5] = target: T5, GST-Dm-Relish (Drosophila melanogaster, UniProt Q94527 99-473)
# T5 sequence: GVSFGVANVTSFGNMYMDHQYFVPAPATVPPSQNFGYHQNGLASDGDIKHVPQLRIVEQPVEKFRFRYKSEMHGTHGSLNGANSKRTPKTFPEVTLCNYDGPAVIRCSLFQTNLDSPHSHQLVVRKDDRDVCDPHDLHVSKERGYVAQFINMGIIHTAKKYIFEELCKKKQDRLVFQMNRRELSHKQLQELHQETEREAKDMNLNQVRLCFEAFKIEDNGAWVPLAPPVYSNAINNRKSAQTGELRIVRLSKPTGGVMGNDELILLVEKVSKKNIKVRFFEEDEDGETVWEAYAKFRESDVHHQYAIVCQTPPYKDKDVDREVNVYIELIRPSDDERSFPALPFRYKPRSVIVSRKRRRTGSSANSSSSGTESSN
# [6] = target: T6, GST-Aq-NF-kB (Amphimedon queenslandica, UniProt A9Y5G7 2-389)
# T6 sequence: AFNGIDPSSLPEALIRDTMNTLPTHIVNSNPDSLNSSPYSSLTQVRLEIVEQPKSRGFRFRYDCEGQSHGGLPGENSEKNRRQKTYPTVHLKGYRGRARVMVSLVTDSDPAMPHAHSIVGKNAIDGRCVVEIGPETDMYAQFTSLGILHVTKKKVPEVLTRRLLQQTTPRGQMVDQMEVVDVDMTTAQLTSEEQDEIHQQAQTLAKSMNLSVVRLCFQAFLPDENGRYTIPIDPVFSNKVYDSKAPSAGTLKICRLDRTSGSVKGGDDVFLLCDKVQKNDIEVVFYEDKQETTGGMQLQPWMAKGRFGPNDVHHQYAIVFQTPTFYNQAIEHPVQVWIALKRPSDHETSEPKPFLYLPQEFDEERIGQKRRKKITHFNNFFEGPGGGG
# [7] = target: GST-Hu-p50 (Homo sapiens, UniProt P19838 7-356)
# GST-Hu-p50, sequence (P19838 7-356): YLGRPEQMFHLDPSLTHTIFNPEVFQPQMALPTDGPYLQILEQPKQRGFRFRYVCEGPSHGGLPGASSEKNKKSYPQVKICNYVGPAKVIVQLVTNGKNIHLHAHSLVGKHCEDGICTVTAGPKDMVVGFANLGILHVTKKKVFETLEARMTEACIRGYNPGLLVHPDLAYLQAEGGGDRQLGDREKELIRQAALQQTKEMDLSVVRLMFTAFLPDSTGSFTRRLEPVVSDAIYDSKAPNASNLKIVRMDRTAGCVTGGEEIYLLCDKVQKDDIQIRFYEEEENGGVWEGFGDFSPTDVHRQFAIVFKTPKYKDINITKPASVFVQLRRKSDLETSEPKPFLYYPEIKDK
Sequence,binding signal [1] [z-score],binding signal [2] [z-score],binding signal [3] [z-score],binding signal [4] [z-score],binding signal [5] [z-score],binding signal [6] [z-score],binding signal [7] [z-score]
CCGATTAACATCAGGGGGATATATGATGTTAATCGGGTCTTGATTCGCTTGACGCTGCTG,6.45,5.67,6.14,6.72,4.91,5.58,5.49
CCGATTAACATCAAAAACTTCCCTGATGTTAATCGGGTCTTGATTCGCTTGACGCTGCTG,5.3,5.84,6.81,3.89,5.16,6.27,4.68
CCGATTAACATCAGGGGATCACCTGATGTTAATCGGGTCTTGATTCGCTTGACGCTGCTG,7.26,5.39,6.05,2.95,9.04,6.68,4.71
CCGATTAACATCACTAAATCCCCTGATGTTAATCGGGTCTTGATTCGCTTGACGCTGCTG,6.91,7.06,9.63,3.45,6.49,5.34,6.6
CCGATTAACATCAATAATTTCCCTGATGTTAATCGGGTCTTGATTCGCTTGACGCTGCTG,4.38,6.39,7.05,4.82,3.45,5.17,5
CCGATTAACATCAAGAAACCCCCTGATGTTAATCGGGTCTTGATTCGCTTGACGCTGCTG,9.53,8.55,9.47,3.31,10,7.67,7.53
CCGATTAACATCACATATTCCCCTGATGTTAATCGGGTCTTGATTCGCTTGACGCTGCTG,7.49,8.81,9.04,7.39,4.55,6.7,5.69
CCGATTAACATCAGGGGGGACTATGATGTTAATCGGGTCTTGATTCGCTTGACGCTGCTG,5.46,5.17,4.88,5.47,4.09,4.64,3.99
CCGATTAACATCACGGGGAATTATGATGTTAATCGGGTCTTGATTCGCTTGACGCTGCTG,7.23,8.96,9.51,8.2,6.78,6.42,6.24
CCGATTAACATCAGATATCCCCCTGATGTTAATCGGGTCTTGATTCGCTTGACGCTGCTG,7.25,6.62,7.52,6.39,5.78,5.89,5.59
CCGATTAACATCAGGAACTCCCATGATGTTAATCGGGTCTTGATTCGCTTGACGCTGCTG,2.86,2.53,1.04,1.08,4.29,3.71,1.95
CCGATTAACATCACACATTCCCCTGATGTTAATCGGGTCTTGATTCGCTTGACGCTGCTG,6.52,7.88,8.75,5.83,2.91,5.41,5.28
